Common to all, as to details: mRNA level, 48 h; actives raise or lower the signal
Read-out in assay [1]: Cyclin Dependent Kinase Inhibitor 1A (CDKN1A), CDKN1A (gene 1026)
The assay can be described thus: LTEA_HepaRG_CDKN1A: Life Technologies and Expression Analysis (LTEA) Assay for Cyclin Dependent Kinase Inhibitor 1A (CDKN1A) using HepaRG (AID 2283450). The gist of the method: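 HepaRG, 48 h dosing, 8-pt half-log series from 100 uM top, 0.5% DMSO vehicle, duplicates. Readout: TaqMan qRT-PCR of CDKN1A transcript, housekeeping-normalized (ACTB, GAPDH, POLR2A). Up/down curve fit relative to DMSO.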

Read-out in assay [2]: Cyclin D1 (CCND1), CCND1 (gene 595)
The assay can be described thus: LTEA_HepaRG_CCND1: Life Technologies and Expression Analysis (LTEA) Assay for Cyclin D1 (CCND1) using HepaRG (AID 2283451). The gist of the method: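 qRT-PCR (Fluidigm 96.96 array) read-out of transcript level, housekeeping-normalized (ACTB/GAPDH/POLR2A). HepaRG cells, 48 h chemical exposure, 8-point half-log series from 100 uM, 0.5% DMSO vehicle; gain or loss relative to DMSO baseline.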

Read-out in assay [3]: catalase (CAT), CAT (gene 847)
Briefly: LTEA_HepaRG_CAT: Life Technologies and Expression Analysis (LTEA) Assay for catalase (CAT) using HepaRG (AID 2283452). The gist of the method: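 Expression of CAT was quantified by TaqMan qRT-PCR with ACTB/GAPDH/POLR2A normalization after 48 h chemical exposure of HepaRG. Eight-point half-log series, top 100 uM, in 0.5% DMSO; gain or loss fitted against vehicle.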

Read-out in assay [4]: flavin-containing dimethylaniline monooxygenases 3 (FMO3), FMO3 (gene 2328)
Briefly: LTEA_HepaRG_FMO3: Life Technologies and Expression Analysis (LTEA) Assay for flavin-containing dimethylaniline monooxygenases 3 (FMO3) using HepaRG (AID 2283453).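 As to AC50: differentiated human HepaRG liver cells in serum-free induction medium.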 The method in brief: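 Eight-point concentration-response in serum-free HepaRG cultures (top 100 uM, 0.5% DMSO, 48 h). Read-out: FMO3 mRNA level normalized to three endogenous control genes, fitted bidirectionally versus vehicle.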

Read-out in assay [5]: Cytochrome P450 (CYP1A1), CYP1A1 (gene 1543)
The assay can be described thus: LTEA_HepaRG_CYP1A1: Life Technologies and Expression Analysis (LTEA) Assay for Cytochrome P450 (CYP1A1) using HepaRG (AID 2283454). The gist of the method:
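qRT-PCR read-out: CYP1A1 transcript normalized to three housekeeping genes, fitted bidirectionally against 0.5% DMSO vehicle baseline. Human HepaRG cells, 48 h chemical exposure, 8-point half-log series topping at 100 uM.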

Read-out in assay [6]: CFLAR gene, CFLAR (gene 8837)
The assay can be described thus: LTEA_HepaRG_CFLAR: Life Technologies and Expression Analysis (LTEA) Assay for CFLAR gene using HepaRG (AID 2283455). The gist of the method: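 Transcript level by qRT-PCR (normalized to ACTB, GAPDH and POLR2A) after 48 h chemical exposure of HepaRG cells, top concentration 100 uM with half-log steps, 0.5% DMSO vehicle, duplicates; fitted bidirectionally against DMSO baseline.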

Read-out in assay [7]: Forkhead box O1 (FOXO1), FOXO1 (gene 2308)
Briefly: LTEA_HepaRG_FOXO1: Life Technologies and Expression Analysis (LTEA) Assay for Forkhead box O1 (FOXO1) using HepaRG (AID 2283456). The gist of the method: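 FOXO1 transcript quantified by qRT-PCR after 48 h chemical exposure (top 100 uM, half-log steps, 0.5% DMSO) of HepaRG cells, housekeeping-normalized (ACTB/GAPDH/POLR2A). Changes fitted in both directions relative to vehicle.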

Read-out in assay [8]: growth arrest and DNA damage 45 (GADD45A), GADD45A (gene 1647)
Briefly: LTEA_HepaRG_GADD45A: Life Technologies and Expression Analysis (LTEA) Assay for growth arrest and DNA damage 45 (GADD45A) using HepaRG (AID 2283458). The method in brief: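 HepaRG, 48 h exposure, 8 conc. (top 100 uM, half-log steps), 0.5% DMSO vehicle, duplicates. Read-out: qRT-PCR mRNA level, housekeeping-normalized (ACTB/GAPDH/POLR2A). Curves fit bidirectionally vs DMSO baseline.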

Read-out in assay [9]: Forkhead box O3 (FOXO3), FOXO3 (gene 2309)
The assay can be described thus: LTEA_HepaRG_FOXO3: Life Technologies and Expression Analysis (LTEA) Assay for Forkhead box O3 (FOXO3) using HepaRG (AID 2283459). The gist of the method:
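FOXO3 transcript measured by qRT-PCR (normalized to ACTB, GAPDH, POLR2A) after 48 h exposure of HepaRG cells in serum-free induction medium. Duplicates, eight half-log concentrations up to 100 uM, 0.5% DMSO; gain or loss fitted against DMSO.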

Read-out in assay [10]: ABC Transporter (ABCB1), ABCB1 (gene 5243)
The assay can be described thus: LTEA_HepaRG_ABCB1: Life Technologies and Expression Analysis (LTEA) Assay for ABC Transporter (ABCB1) using HepaRG (AID 2283460). The gist of the method: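 ABCB1 transcript level measured by TaqMan qRT-PCR against three housekeeping genes after 48 h chemical exposure of differentiated HepaRG cells. Top concentration 100 uM, half-log steps, eight points, 0.5% DMSO vehicle; bidirectional fit relative to DMSO.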

Read-out in assay [11]: growth arrest and DNA damage 45 (GADD45B), GADD45B (gene 4616)
Briefly: LTEA_HepaRG_GADD45B: Life Technologies and Expression Analysis (LTEA) Assay for growth arrest and DNA damage 45 (GADD45B) using HepaRG (AID 2283461). The gist of the method:
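qRT-PCR read-out (Fluidigm TaqMan, housekeeping-normalized) of mRNA change in human HepaRG cells after 48 h chemical exposure; 8-point curve, top 100 uM, half-log steps, 0.5% DMSO vehicle; gain or loss fitted relative to DMSO baseline.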

Read-out in assay [12]: ABC Transporter (ABCB11), ABCB11 (gene 8647)
The assay can be described thus: LTEA_HepaRG_ABCB11: Life Technologies and Expression Analysis (LTEA) Assay for ABC Transporter (ABCB11) using HepaRG (AID 2283463). The gist of the method: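 ABCB11 transcript levels quantified by TaqMan qRT-PCR against three housekeeping genes after 48 h chemical exposure of HepaRG cultures. Concentrations up to 100 uM in half-log steps, 0.5% DMSO vehicle; both induction and suppression scored.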

Read-out in assay [13]: ABC Transporter (ABCC2), ABCC2 (gene 1244)
The assay can be described thus: LTEA_HepaRG_ABCC2: Life Technologies and Expression Analysis (LTEA) Assay for ABC Transporter (ABCC2) using HepaRG (AID 2283464). The gist of the method: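 qRT-PCR (TaqMan, Fluidigm array) read-out of ABCC2 mRNA, normalized to three housekeeping genes. Differentiated HepaRG cells were treated 48 h in serum-free induction medium with 8-point half-log series from 100 uM in 0.5% DMSO; curves fitted bidirectionally relative to DMSO.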

Read-out in assay [14]: Broad substrate specificity ATP-binding cassette transporter ABCG2 (Homo sapiens) (UniProt Q9UNQ0)
Briefly: LTEA_HepaRG_ABCG2: Life Technologies and Expression Analysis (LTEA) Assay for ABC Transporter (ABCG2) using HepaRG (AID 2283465). The gist of the method: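 ABCG2 transcript was quantified by TaqMan qRT-PCR against three housekeeping genes in HepaRG cells. Cells were treated in duplicate for 48 h across an 8-point half-log series up to 100 uM, with 0.5% DMSO vehicle. Gain or loss versus DMSO was fit.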

Read-out in assay [15]: ATP-citrate lyase (ACLY), ACLY (gene 47)
The assay can be described thus: LTEA_HepaRG_ACLY: Life Technologies and Expression Analysis (LTEA) Assay for ATP-citrate lyase (ACLY) using HepaRG (AID 2283466). The gist of the method:
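ACLY mRNA quantified by qRT-PCR on Fluidigm arrays against three housekeeping genes, after 48 h chemical treatment of HepaRG cells (top concentration 100 uM, half-log steps, 0.5% DMSO vehicle). Up- or down-regulation fitted relative to DMSO.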

Read-out in assay [16]: Alkaline Phosphatase, Placental (ALPP) gene, ALPP (gene 250)
Briefly: LTEA_HepaRG_ALPP: Life Technologies and Expression Analysis (LTEA) Assay for Alkaline Phosphatase, Placental (ALPP) gene using HepaRG (AID 2283468).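 As to AC50: differentiated human HepaRG liver cells in serum-free induction medium.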 The method in brief:
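qRT-PCR readout of ALPP mRNA (Fluidigm TaqMan), normalized to ACTB/GAPDH/POLR2A, after 48 h chemical exposure of HepaRG cells; 8-point half-log series, top 100 uM, 0.5% DMSO vehicle. Bidirectional curve fit versus DMSO baseline.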

Read-out in assay [17]: Bcl-2 (BAD) gene, BAD (gene 572)
The assay can be described thus: LTEA_HepaRG_BAD: Life Technologies and Expression Analysis (LTEA) Assay for Bcl-2 (BAD) gene using HepaRG (AID 2283469). The gist of the method: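 Read-out: qRT-PCR of BAD mRNA, normalized to three housekeeping genes. Human HepaRG cultures got 48 h chemical exposure in 0.5% DMSO, duplicate eight-point half-log series topping at 100 uM. Gain or loss of signal fitted versus DMSO vehicle.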

Read-out in assay [18]: Peroxisomal acyl-coenzyme A oxidase 1 (ACOX1) gene, ACOX1 (gene 51)
Briefly: LTEA_HepaRG_ACOX1: Life Technologies and Expression Analysis (LTEA) Assay for Peroxisomal acyl-coenzyme A oxidase 1 (ACOX1) gene using HepaRG (AID 2283467). The gist of the method:
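ACOX1 transcript levels were quantified by TaqMan qRT-PCR against three housekeeping genes after 48 h chemical exposure of differentiated human HepaRG cells. Exposure used eight half-log steps topping at 100 uM, 0.5% DMSO vehicle, in duplicate. Bidirectional curve fits were made relative to DMSO.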

Read-out in assay [19]: ABC Transporter (ABCC3), ABCC3 (gene 8714)
The assay can be described thus: LTEA_HepaRG_ABCC3: Life Technologies and Expression Analysis (LTEA) Assay for ABC Transporter (ABCC3) using HepaRG (AID 2283462). The gist of the method:
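qRT-PCR read-out of ABCC3 transcript, normalized to three housekeeping genes (ACTB, GAPDH, POLR2A), after 48 h chemical exposure of human HepaRG cells. Eight half-log concentrations, highest 100 uM, in 0.5% DMSO; gain or loss fitted relative to DMSO baseline.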

Calls of active or inactive are those of the source. The calls were made as follows: active = hit-call score of the fitted dose curve at least 0.9, where 1 is the maximum; inactive = score below 0.9.

Chain of Broad substrate specificity ATP-binding cassette transporter ABCG2 (Homo sapiens) (Q9UNQ0 whole entry, looked up): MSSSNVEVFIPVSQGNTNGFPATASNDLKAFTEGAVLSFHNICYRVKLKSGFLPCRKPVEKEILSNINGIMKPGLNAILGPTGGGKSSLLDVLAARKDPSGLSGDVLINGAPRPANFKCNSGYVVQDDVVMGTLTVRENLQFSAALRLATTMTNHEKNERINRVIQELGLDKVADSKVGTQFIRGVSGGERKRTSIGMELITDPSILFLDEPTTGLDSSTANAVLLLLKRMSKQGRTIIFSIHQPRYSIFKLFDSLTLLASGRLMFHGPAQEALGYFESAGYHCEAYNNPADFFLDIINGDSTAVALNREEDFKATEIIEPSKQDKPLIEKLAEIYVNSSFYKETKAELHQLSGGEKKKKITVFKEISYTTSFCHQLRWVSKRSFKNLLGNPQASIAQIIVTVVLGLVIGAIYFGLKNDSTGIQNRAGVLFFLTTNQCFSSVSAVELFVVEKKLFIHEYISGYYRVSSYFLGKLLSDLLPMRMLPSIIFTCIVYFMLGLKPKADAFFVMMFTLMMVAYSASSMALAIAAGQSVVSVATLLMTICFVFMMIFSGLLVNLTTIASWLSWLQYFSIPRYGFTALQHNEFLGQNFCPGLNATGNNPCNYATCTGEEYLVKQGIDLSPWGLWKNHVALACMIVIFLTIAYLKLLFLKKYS

As usually defined, the AC50 is the concentration giving half of the maximal activity seen. As for `CCN(Cc1cccnc1)C(=O)c1cccc(Cl)c1[C@]1(C)C(=O)N(Cc2ccc(OC)cc2OC)c2ccc(Cl)cc21`, the AC50 in [1] is 11.6 µM (active); in assay [3] it was 18.4 µM (active); in assay [4], 16.6 µM (active); in [8], 18.1 µM (active); in assay [9], 8.39 µM (active); in assay [12], 23.6 µM (active). For the same compound, the AC50 in assay [14] was 6.56 µM (active); in assay [15] it was 16.9 µM (active); in assay [16], 10.1 µM (active). In addition, the compound was called inactive in [2], in [5], in [6], in assay [7], in assay [10] and in assay [11]. Also, the call in assay [13] and in assay [17] was inactive.

In the case of `OCCO`, the outcome in assay [1], in assay [2], in [3], in [4], in assay [5] and in [6] was inactive. The result in assay [7], in assay [8], in assay [10], in assay [11], in [12] and in assay [13] was inactive. The compound was called inactive in assay [14], in assay [15], in assay [18], in assay [16] and in assay [17]. The AC50 in assay [9] was 12.7 µM (active).

With `CCCCCCCCOC(=O)c1cc(O)c(O)c(O)c1`, the result in assay [1], in assay [2], in [3], in assay [4], in assay [6] and in [7] was inactive. The compound was called inactive in assay [8], in assay [9], in assay [10], in [11], in assay [19] and in assay [12]. Also, the call in assay [13], in [14], in assay [15], in [18] and in [17] was inactive. Moreover, the concentration at half-maximal activity (AC50) in assay [5] was 50 µM (active); in assay [16], 11.5 µM (active).
